The results in this text go back to the supplement of paper PMC10338343.

In assay [1] the test system is MILI (PIWIL2) piRISC loaded with piRNA #1 (26 nt). Kind of assay: pre-steady-state target cleavage rate (min^-1); guide: piRNA #1 5'p-UGAGGUAGUAGGUUGUAUAGUAUCCA; higher = faster piRNA-guided slicing of the target. As to conditions: auxiliary factor: 500 nM mouse GTSF1. The procedure, abridged: (§1)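 The pre-steady-state cleavage rate was derived from a burst-and-steady-state fit of Cleave-'n-Seq data. For these assays, 1 nM active affinity-purified piRISC loaded with a single synthetic guide was mixed with […] a transcribed, DNA-blocked target RNA library in HEPES–potassium acetate buffer at 33 °C, with or without 500 nM GTSF1 partner protein, for 0–8 or 0–960 min. Sequencing counts of uncleaved targets were normalised to depth and to weakly complementary targets, and k3 was capped at 0.0001 min^-1 after three trials were pooled.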

Assay [2] deals with EfPiwi piRISC loaded with piRNA #1 (26 nt). The assay is described as follows: pre-steady-state target cleavage rate (min^-1); auxiliary factor: 500 nM Ephydatia muelleri Gtsf1; guide: piRNA #1 5'p-UGAGGUAGUAGGUUGUAUAGUAUCCA; MIWI and MILI are mouse PIWI proteins and EfPiwi is from a freshwater sponge; tags in brackets are library labels; higher = faster piRNA-guided slicing of the target. The procedure, abridged: as §1

± gives the standard deviation.

Consider GGAGACCUUACUAUACGACCUACUACCUCA, for which the “pre-steady-state target cleavage rate” value in assay [1] was found to be 0.0683 ± 0.0088; in assay [2], 0.016 ± 0.0076.

As for GGAGUGGAUACUAUACAUCCUACUACCUGA, the results for the “pre-steady-state target cleavage rate” value in assay [1] and in assay [2] were 0.0983 ± 0.018 and 0.00497 ± 0.0018, respectively.

GGAGACGAUACUAUACAACCUACUAUCUCA: the figures for the “pre-steady-state target cleavage rate” value in assay [1] and in assay [2] were 0.149 ± 0.014 and 0.00856 ± 0.0034, respectively.

Take GGAGACCAAACUAUACUACCUACUACCUCA: the “pre-steady-state target cleavage rate” value in assay [1] is 0.119 ± 0.022; in assay [2], 0.00362 ± 0.0032.

Regarding GGAGACGAUACUAUACAACGCUACUACCUCA, the “pre-steady-state target cleavage rate” value was 0.00688 ± 0.0028 in assay [1] and 0.00969 ± 0.0037 in assay [2].

As for GGAGACCAUACUAUACAAACUACUACCUCA, the “pre-steady-state target cleavage rate” value turned out to be 0.234 ± 0.017 in assay [1] and 0.00853 ± 0.0037 in assay [2].

As to GGAGACCUUACUAUACAACCAACUACCUCA, the “pre-steady-state target cleavage rate” value turned out to be 0.00455 ± 0.0024 in assay [1] and 0.00528 ± 0.003 in assay [2].

Turning to GGAGUGGAUACUAUACAACCUACUUACCUCA, the results for the “pre-steady-state target cleavage rate” value in assay [1] and in assay [2] were 0.133 ± 0.011 and 0.00852 ± 0.0034, respectively.

With GGAGACCAUACUAGUACAACCUACUACCUCA, the “pre-steady-state target cleavage rate” value in assay [1] came out at 0.089 ± 0.011; in assay [2] it was 0.00796 ± 0.0044.

Consider GGAGAGCUAACUAUACAACCUACUACCUCA, for which the “pre-steady-state target cleavage rate” value in assay [1] is 0.137 ± 0.018; in assay [2], 0.00909 ± 0.0042.

In the case of GGAGUGGAUAGAAUACAACCUACUACCUCA, the “pre-steady-state target cleavage rate” value in assay [1] is 0.156 ± 0.014; in assay [2], 0.0062 ± 0.0044.

In the case of GGAGUGGAUACUAUAACAACCUACUACCUCA, the figures for the “pre-steady-state target cleavage rate” value in assay [1] and in assay [2] were 0.171 ± 0.0095 and 0.0556 ± 0.021, respectively.

In the case of GGAGUGGAUACUAUACAACCUACGACCUCA, the “pre-steady-state target cleavage rate” value in assay [1] was found to be 0.0834 ± 0.0092; in assay [2], 0.00416 ± 0.0017.

As to GGAGACCUUACUAUACCAACCUACUACCUCA, the “pre-steady-state target cleavage rate” value in assay [1] came out at 0.00685 ± 0.0036; in assay [2], 0.00457 ± 0.0029.

In the case of GGAGACGAUACUAUGCAACCUACUACCUCA, the figures for the “pre-steady-state target cleavage rate” value in assay [1] and in assay [2] were 0.21 ± 0.014 and 0.0141 ± 0.0066, respectively.

With GGAGUGGAUACUAUACAACCUACUACCUUCA, the “pre-steady-state target cleavage rate” value in assay [1] was found to be 0.128 ± 0.01; in assay [2], 0.168 ± 0.061.

In the case of GGAGAGGAAUCUAUACAACCUACUACCUCA, the “pre-steady-state target cleavage rate” value in assay [1] amounted to 0.199 ± 0.015; in assay [2], 0.00943 ± 0.0056.

Consider GGAGACGAUACUAUACUACCUACAACCUCA, for which the results for the “pre-steady-state target cleavage rate” value in assay [1] and in assay [2] were 0.181 ± 0.017 and 0.00176 ± 0.0015, respectively.

GGAGAGGAUACUAUACAACGUACUAGCUCA: the “pre-steady-state target cleavage rate” value was determined as 0.00413 ± 0.0037 in assay [1] and 0.0029 ± 0.0015 in assay [2].

GGAGACCUUACUAUACAACCUACUACCUGCA: the “pre-steady-state target cleavage rate” value in assay [1] was determined as 0.167 ± 0.019; in assay [2], 0.00419 ± 0.0031.

Take “GGAGACCAUACUAUACAACCUACUACCUCG [g2:g23:cont:t1G]”: the entries for the “pre-steady-state target cleavage rate” value in assay [1] and in assay [2] were 0.195 ± 0.017 and 0.0177 ± 0.0074, respectively.

As for “GGAGACCUAUGAAUACAACCUACUACCUCG [g2:g18:cont:t1G]”, the results for the “pre-steady-state target cleavage rate” value in assay [1] and in assay [2] were 0.0085 ± 0.002 and 0.00485 ± 0.004, respectively.

Regarding GGAGUGGUUACUAAACAACCUACUACCUCA, the “pre-steady-state target cleavage rate” value is 0.161 ± 0.0092 in assay [1] and 0.00439 ± 0.0033 in assay [2].

GGAGACGAUUCUAUACAACCUACUACCUGA: the figures for the “pre-steady-state target cleavage rate” value in assay [1] and in assay [2] were 0.167 ± 0.021 and 0.00463 ± 0.0026, respectively.

For GGAGUAGGAUACUAUACAACCUACUACCUCA, the “pre-steady-state target cleavage rate” value turned out to be 0.145 ± 0.016 in assay [1] and 0.0546 ± 0.019 in assay [2].

In the case of GGAGACGAUACUAUACAGCCUACUACCUCA, the entries for the “pre-steady-state target cleavage rate” value in assay [1] and in assay [2] were 0.16 ± 0.015 and 0.0104 ± 0.0039, respectively.

With GGAGAGGAUACUAUAUAACCUACUACCUCA, the entries for the “pre-steady-state target cleavage rate” value in assay [1] and in assay [2] were 0.167 ± 0.01 and 0.109 ± 0.041, respectively.

In the case of GGAGUGGAUACUAAUCAACCUACUACCUCA, the entries for the “pre-steady-state target cleavage rate” value in assay [1] and in assay [2] were 0.144 ± 0.01 and 0.00495 ± 0.0038, respectively.

For GGAGACGAUACUAUACCACCUACUACCUCA, the “pre-steady-state target cleavage rate” value in assay [1] worked out at 0.168 ± 0.015; in assay [2] it was 0.0106 ± 0.0037.

Take GGAGACCAAUGUAUACAACCUACUACCUCA: the results for the “pre-steady-state target cleavage rate” value in assay [1] and in assay [2] were 0.0592 ± 0.01 and 0.0133 ± 0.0056, respectively.

As to GGAGACCAUACUAUACAACGUACUUCCUCA, the “pre-steady-state target cleavage rate” value in assay [1] came out at 0.0304 ± 0.0072; in assay [2], 0.00544 ± 0.0032.

For GGAGAGGAUACUAUCCAACCUACUACCUCA, the “pre-steady-state target cleavage rate” value in assay [1] worked out at 0.232 ± 0.015; in assay [2], 0.00889 ± 0.004.

On to GGAGACCAUUCUAUACAACCUACUACCACA, for which the “pre-steady-state target cleavage rate” value came out at 0.159 ± 0.018 in assay [1] and 0.00335 ± 0.0031 in assay [2].

Turning to GGAGAGCAUACUAUACAACCUACUAGCUCA, the entries for the “pre-steady-state target cleavage rate” value in assay [1] and in assay [2] were 0.0696 ± 0.016 and 0.00355 ± 0.0022, respectively.

As to GGAGACCCUACUAUACAACCUACUACCUCA, the figures for the “pre-steady-state target cleavage rate” value in assay [1] and in assay [2] were 0.207 ± 0.021 and 0.153 ± 0.051, respectively.

As to GGAGACGAUACUAUACUACCUACUACGUCA, the “pre-steady-state target cleavage rate” value in assay [1] turned out to be 0.138 ± 0.019; in assay [2], 0.00262 ± 0.0017.

As for GGAGAGGAUCUAUACAACCUACUACCUCA, the “pre-steady-state target cleavage rate” value in assay [1] stood at 0.171 ± 0.013; in assay [2] it was 0.00612 ± 0.0048.

Turning to GGAGACGUUACUAUACAACGUACUACCUCA, the “pre-steady-state target cleavage rate” value is 0.0206 ± 0.0027 in assay [1] and 0.00362 ± 0.0014 in assay [2].

As to GGAGUGGAUACUAUACAACCACUACCUCA, the figures for the “pre-steady-state target cleavage rate” value in assay [1] and in assay [2] were 0.00753 ± 0.002 and 0.00771 ± 0.0031, respectively.

As to GGAGACCUAUCUAUGCAACCUACUACCUCA, the “pre-steady-state target cleavage rate” value was found to be 0.122 ± 0.014 in assay [1] and 0.00656 ± 0.0037 in assay [2].

Regarding GGAGUGGAUACUAUACAACCUAUCUACCUCA, the “pre-steady-state target cleavage rate” value was 0.113 ± 0.0078 in assay [1] and 0.00584 ± 0.0027 in assay [2].

As for GGAGACCUAUGAACACAACCUACUACCUCA, the “pre-steady-state target cleavage rate” value in assay [1] was 0.0162 ± 0.0041; in assay [2], 0.00896 ± 0.0044.

Take GGAGACGUAACUAUACAACCUACUACCUCA: the results for the “pre-steady-state target cleavage rate” value in assay [1] and in assay [2] were 0.166 ± 0.018 and 0.0248 ± 0.0098, respectively.

As for GGAGACCUUUGAAUACAACCUACUACCUCA, the “pre-steady-state target cleavage rate” value amounted to 0.00751 ± 0.0038 in assay [1] and 0.00525 ± 0.0038 in assay [2].

As for “GGAGACCUAUGAUUACAACCUACUACCUCU [g2:g17:cont:t1U]”, the “pre-steady-state target cleavage rate” value in assay [1] came out at 0.00674 ± 0.0025; in assay [2], 0.732 ± 0.29.

As to GGAGAGGAUUCUAUACAACCAACUACCUCA, the “pre-steady-state target cleavage rate” value in assay [1] was found to be 0.00507 ± 0.0028; in assay [2], 0.00361 ± 0.0027.

As for GGAGACCUAUCUAUACAACCCACUACCUCA, the “pre-steady-state target cleavage rate” value in assay [1] was 0.0169 ± 0.0041; in assay [2], 0.00474 ± 0.0043.

Take GGAGACCUUACUAUACAUCCUACUACCUCA: the “pre-steady-state target cleavage rate” value was determined as 0.292 ± 0.024 in assay [1] and 0.00607 ± 0.0029 in assay [2].

For GGAGUGGAUACUAAACAUCCUACUACCUCA, the results for the “pre-steady-state target cleavage rate” value in assay [1] and in assay [2] were 0.242 ± 0.013 and 0.0059 ± 0.0024, respectively.

Take GGAGUGGAUACUAUACAACGUACUAGCUCA: the results for the “pre-steady-state target cleavage rate” value in assay [1] and in assay [2] were 0.0104 ± 0.0027 and 0.00412 ± 0.0023, respectively.

As for GGAGACGAUACUAUACAUCCUACUACGUCA, the “pre-steady-state target cleavage rate” value in assay [1] stood at 0.213 ± 0.033; in assay [2], 0.00318 ± 0.0012.

In the case of GGAGUGGAUACUAUUCAAGCUACUACCUCA, the “pre-steady-state target cleavage rate” value was found to be 0.221 ± 0.013 in assay [1] and 0.0053 ± 0.0025 in assay [2].

Take GGAGUGGAUACUAUACAACCAACUACCUGA: the “pre-steady-state target cleavage rate” value in assay [1] came to 0.00303 ± 0.0022; in assay [2] it was 0.00303 ± 0.0013.

Take GGAGUGGAUACUUUACAACGUACUACCUCA: the “pre-steady-state target cleavage rate” value in assay [1] was 0.0295 ± 0.0029; in assay [2] it was 0.00254 ± 0.0014.
